Experimental data reported in PubChem BioAssay.
Calls of active or inactive are those of the source.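 How the source made its calls: active means compound whose remaining NAD level is above about 45 nM (limit read from the data); inactive means the rest.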 Positions of bridges follow the written chain, without caps; N, C: chain ends. Non-standard residues stand in square brackets, D forms with d. Residues, ends and D or L forms follow the SMILES beside them. ξ: configuration not given here. *: point of attachment. Heptanoyl(5-Me) = CCC(C)CCCC(=O)*; ξThr(3R) = C[C@@H](O)C(N)C(=O)O; dDab = NCC[C@@H](N)C(=O)O; Dab = NCC[C@H](N)C(=O)O

Target: NAD(+) hydrolase SARM1 (Homo sapiens) (UniProt Q6SZW1)
Assay: blocking NAD cleavage by SARM1 SAM-TIR – cell lysate, NAD-Glo luminescence (AID 1508614)
Settings: SAM-TIR HEK293T lysate NADase, at 1 µM, stronger effect = higher value

NAD(+) hydrolase SARM1 (Homo sapiens), sequence (Q6SZW1 whole entry, looked up): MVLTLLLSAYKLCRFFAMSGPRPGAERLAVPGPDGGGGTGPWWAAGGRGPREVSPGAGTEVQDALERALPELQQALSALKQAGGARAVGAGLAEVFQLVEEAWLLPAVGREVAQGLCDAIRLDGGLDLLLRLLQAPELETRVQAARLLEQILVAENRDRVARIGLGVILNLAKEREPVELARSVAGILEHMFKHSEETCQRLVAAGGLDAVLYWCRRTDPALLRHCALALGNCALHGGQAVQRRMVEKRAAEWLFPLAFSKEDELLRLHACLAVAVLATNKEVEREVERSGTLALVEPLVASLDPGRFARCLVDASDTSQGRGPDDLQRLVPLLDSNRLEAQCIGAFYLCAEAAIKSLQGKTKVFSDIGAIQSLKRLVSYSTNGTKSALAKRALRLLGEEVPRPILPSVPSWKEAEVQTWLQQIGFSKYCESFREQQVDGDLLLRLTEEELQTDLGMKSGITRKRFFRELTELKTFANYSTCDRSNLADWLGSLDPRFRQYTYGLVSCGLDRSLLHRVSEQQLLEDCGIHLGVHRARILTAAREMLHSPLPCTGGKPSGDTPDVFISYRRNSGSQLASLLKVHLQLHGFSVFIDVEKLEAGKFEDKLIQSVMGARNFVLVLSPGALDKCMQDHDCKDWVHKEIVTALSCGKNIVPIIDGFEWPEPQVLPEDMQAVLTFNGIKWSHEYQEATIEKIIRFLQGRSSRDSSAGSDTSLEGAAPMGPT

Remaining NAD, inactive:
CCC(C)CCCC(=O)N[C@@H](CCN)C(=O)N[C@H](C(=O)N[C@@H](CCN)C(=O)N[C@H]1CCNC(=O)C([C@@H](C)O)NC(=O)[C@@H](CCN)NC(=O)[C@H](CCN)NC(=O)[C@@H](CC(C)C)NC(=O)[C@@H](CC(C)C)NC(=O)[C@H](CCN)NC1=O)[C@@H](C)O (stereo partly drawn) ({Heptanoyl(5-Me)}-[Dab]T[Dab][Dab][Dab][dL][dL][Dab][dDab][ξThr(3R)]; lactam 4-C) 10 nM
Cc1ccc2c(Br)cc(Br)c(OC(=O)c3ccccc3)c2n1 10 nM
OC[C@@H](O)[C@@H](O)CO 10 nM
CC1(C)C2CCC1(CS(=O)(=O)O)C(=O)C2=Cc1ccc(C=C2C(=O)C3(CS(=O)(=O)O)CCC2C3(C)C)cc1 10 nM
Oc1ccc(Cl)c2c1CCC2 10 nM
COc1ccc2nc([S@@](=O)Cc3ncc(C)c(OC)c3C)[nH]c2c1 10 nM
CC(=O)O[C@@H]1C[C@@H]2CC[C@@]1(C)C2(C)C 10 nM
OC[C@H]1O[C@@H](O[C@H]2[C@H](O)[C@@H](O)[C@@H](O)O[C@@H]2CO)[C@H](O)[C@@H](O)[C@H]1O 10 nM
CCCCCCOC(=O)/N=C(\N)c1ccc(NCc2nc3cc(C(=O)N(CCC(=O)OCC)c4ccccn4)ccc3n2C)cc1 10 nM
Nc1ccc(S(=O)(=O)[O-])cc1.Nc1ccc(S(=O)(=O)[O-])cc1.O.O.O.O.[Zn+2] 10 nM
